Test [1] deals with Serine/threonine-protein kinase MRCK beta (Homo sapiens) (UniProt Q9Y5S2). Particulars: at 1 µM.
Test [2] concerns the target Ribosomal protein S6 kinase alpha-5 (Homo sapiens) (UniProt O75582). Particulars: at 1 µM.
Test [3] has the same target. Particulars: at 10 µM.
Test [4] deals with Ribosomal protein S6 kinase alpha-4 (Homo sapiens) (UniProt O75676). Particulars: at 10 µM.
Test [5] has as its target SRSF protein kinase 3 (Homo sapiens) (UniProt Q9UPE1). Particulars: at 1 µM.
The target is the same in test [6]. Particulars: at 10 µM.
In test [7] the target is T1, Serine/threonine-protein kinase 4 (Homo sapiens) (UniProt Q13043).
T1 sequence (whole entry): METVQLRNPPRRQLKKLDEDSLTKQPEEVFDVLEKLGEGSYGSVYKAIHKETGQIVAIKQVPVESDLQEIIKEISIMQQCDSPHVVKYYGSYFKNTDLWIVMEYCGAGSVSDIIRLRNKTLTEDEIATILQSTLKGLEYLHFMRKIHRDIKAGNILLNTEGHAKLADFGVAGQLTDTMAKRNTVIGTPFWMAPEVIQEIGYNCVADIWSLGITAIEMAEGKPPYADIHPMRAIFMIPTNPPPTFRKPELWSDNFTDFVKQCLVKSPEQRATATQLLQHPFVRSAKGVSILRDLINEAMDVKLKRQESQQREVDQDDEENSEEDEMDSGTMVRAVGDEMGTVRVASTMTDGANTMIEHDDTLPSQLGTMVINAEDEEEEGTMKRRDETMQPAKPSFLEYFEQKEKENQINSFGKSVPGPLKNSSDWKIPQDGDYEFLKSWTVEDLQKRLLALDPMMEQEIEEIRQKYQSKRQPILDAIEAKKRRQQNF
Particulars: at 1 µM.

Test [8] has as its target T1, Serine/threonine-protein kinase 4 (Homo sapiens). Particulars: at 10 µM.
In test [9] the target is T2, Serine/threonine-protein kinase 3 (Homo sapiens) (UniProt Q13188).
T2 sequence (whole entry): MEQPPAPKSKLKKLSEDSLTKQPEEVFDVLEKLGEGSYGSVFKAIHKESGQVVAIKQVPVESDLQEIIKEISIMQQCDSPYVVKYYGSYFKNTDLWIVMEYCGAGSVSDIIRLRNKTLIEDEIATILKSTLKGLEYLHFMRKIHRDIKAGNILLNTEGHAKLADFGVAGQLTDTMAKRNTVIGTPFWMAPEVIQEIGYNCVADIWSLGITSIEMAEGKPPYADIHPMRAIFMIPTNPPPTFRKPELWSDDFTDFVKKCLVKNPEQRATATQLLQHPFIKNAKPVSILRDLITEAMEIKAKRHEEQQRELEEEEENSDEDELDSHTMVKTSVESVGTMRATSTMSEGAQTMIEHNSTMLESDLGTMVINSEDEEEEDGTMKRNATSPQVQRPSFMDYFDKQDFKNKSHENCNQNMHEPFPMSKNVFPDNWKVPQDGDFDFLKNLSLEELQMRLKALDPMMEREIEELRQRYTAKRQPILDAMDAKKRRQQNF
Particulars: at 1 µM.

Test [10] deals with T2, Serine/threonine-protein kinase 3 (Homo sapiens). Particulars: at 10 µM.
The target of test [11] is Serine/threonine-protein kinase 24 (Homo sapiens) (UniProt Q9Y6E0). Particulars: at 10 µM.
Serine/threonine-protein kinase 24 (Homo sapiens), sequence (Q9Y6E0 whole entry, looked up): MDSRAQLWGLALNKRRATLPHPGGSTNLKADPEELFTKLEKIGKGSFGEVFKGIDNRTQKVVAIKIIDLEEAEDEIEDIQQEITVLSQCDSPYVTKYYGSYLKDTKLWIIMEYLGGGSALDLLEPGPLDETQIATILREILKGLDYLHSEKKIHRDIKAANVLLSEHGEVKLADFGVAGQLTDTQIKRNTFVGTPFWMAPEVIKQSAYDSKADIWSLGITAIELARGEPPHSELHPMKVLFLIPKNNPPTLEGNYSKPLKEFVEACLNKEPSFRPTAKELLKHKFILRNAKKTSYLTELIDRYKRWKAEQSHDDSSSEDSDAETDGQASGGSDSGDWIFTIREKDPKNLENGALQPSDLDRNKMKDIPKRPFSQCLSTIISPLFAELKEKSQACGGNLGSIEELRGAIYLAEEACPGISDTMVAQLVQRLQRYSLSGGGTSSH
Test [12] has as its target T3, Tyrosine-protein kinase Mer (Homo sapiens) (UniProt Q12866).
T3 sequence (whole entry): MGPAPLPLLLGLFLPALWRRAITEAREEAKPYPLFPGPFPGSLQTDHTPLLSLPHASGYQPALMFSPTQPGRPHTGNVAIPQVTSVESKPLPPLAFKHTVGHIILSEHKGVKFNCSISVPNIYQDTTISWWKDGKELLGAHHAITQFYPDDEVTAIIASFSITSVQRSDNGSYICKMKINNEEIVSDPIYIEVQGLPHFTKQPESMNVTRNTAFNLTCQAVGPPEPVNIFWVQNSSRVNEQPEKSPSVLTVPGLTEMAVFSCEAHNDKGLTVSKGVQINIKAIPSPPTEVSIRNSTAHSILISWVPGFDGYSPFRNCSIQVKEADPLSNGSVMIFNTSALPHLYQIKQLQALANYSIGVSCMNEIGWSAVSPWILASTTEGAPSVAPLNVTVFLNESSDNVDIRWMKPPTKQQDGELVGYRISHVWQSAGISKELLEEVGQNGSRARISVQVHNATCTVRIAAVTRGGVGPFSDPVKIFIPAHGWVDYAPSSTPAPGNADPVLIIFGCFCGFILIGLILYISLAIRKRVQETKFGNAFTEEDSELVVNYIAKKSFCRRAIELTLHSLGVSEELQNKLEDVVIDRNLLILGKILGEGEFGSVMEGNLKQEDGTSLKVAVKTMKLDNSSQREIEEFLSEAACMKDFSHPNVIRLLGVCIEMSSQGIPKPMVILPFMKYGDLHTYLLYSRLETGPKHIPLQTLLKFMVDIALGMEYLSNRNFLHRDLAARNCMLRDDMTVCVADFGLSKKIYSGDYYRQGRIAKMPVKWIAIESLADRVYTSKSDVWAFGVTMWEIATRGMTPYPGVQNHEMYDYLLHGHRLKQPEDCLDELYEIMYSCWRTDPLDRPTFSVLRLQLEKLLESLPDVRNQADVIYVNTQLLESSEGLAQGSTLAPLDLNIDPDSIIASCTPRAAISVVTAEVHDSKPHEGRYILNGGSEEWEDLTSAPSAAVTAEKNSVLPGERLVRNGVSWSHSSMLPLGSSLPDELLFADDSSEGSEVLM
Particulars: at 1 µM.

Test [13] has as its target T3, Tyrosine-protein kinase Mer (Homo sapiens). Particulars: at 10 µM.
In test [14] the target is Hepatocyte growth factor receptor (Homo sapiens) (UniProt P08581). Particulars: at 1 µM.
Hepatocyte growth factor receptor (Homo sapiens), sequence (P08581 whole entry): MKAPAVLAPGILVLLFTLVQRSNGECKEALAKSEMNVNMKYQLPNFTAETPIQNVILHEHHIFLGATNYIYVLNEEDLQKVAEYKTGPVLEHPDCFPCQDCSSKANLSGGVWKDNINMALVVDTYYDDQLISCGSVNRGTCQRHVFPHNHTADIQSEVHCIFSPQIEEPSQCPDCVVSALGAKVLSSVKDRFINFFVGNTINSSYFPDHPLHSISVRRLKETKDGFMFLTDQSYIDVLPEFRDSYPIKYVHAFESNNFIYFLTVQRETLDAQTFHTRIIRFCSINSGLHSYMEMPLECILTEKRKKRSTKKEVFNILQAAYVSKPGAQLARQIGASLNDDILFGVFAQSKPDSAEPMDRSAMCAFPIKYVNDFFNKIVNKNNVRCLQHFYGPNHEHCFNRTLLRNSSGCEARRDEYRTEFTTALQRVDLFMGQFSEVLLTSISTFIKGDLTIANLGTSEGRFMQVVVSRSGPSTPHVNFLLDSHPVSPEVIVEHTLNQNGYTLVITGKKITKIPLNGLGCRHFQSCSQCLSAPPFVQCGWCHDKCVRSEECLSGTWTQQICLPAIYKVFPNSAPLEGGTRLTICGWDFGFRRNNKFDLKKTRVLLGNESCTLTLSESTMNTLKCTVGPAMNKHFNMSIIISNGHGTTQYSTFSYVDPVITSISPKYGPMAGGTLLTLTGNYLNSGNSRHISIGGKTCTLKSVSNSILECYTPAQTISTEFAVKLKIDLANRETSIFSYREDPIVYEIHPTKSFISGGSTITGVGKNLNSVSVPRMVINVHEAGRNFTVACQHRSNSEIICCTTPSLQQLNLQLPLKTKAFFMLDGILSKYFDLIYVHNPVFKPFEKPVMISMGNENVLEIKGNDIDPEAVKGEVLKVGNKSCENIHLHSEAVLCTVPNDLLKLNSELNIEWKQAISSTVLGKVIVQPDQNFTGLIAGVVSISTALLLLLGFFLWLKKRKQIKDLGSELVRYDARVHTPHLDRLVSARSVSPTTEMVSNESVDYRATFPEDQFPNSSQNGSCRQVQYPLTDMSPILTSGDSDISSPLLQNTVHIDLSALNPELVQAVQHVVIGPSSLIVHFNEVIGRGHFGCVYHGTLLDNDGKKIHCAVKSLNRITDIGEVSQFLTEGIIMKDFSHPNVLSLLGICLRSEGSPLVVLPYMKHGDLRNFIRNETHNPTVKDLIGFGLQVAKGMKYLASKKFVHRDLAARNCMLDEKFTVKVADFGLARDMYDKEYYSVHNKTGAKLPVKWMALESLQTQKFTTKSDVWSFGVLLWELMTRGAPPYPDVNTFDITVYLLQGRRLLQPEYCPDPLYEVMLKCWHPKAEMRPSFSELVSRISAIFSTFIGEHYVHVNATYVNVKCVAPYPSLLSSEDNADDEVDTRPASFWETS
Test [15] has the same target. Particulars: at 10 µM.
Test [16] deals with MAP kinase-interacting serine/threonine-protein kinase 2 (Homo sapiens) (UniProt Q9HBH9). Particulars: at 1 µM.
MAP kinase-interacting serine/threonine-protein kinase 2 (Homo sapiens), sequence (Q9HBH9 whole entry, looked up): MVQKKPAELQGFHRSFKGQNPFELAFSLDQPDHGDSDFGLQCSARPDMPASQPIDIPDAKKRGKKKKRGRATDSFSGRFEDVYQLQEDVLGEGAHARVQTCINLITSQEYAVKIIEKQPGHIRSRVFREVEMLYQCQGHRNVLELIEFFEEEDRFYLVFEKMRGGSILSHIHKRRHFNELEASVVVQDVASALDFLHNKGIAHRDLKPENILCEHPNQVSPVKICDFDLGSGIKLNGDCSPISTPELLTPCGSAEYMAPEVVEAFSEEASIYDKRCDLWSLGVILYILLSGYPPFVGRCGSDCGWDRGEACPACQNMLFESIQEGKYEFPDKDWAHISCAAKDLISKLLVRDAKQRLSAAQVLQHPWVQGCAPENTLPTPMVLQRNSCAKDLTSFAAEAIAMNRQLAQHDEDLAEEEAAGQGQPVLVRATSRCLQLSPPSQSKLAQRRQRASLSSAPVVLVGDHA
The target is the same in test [17]. Particulars: at 10 µM.
Test [18] concerns the target Serine/threonine-protein kinase MRCK beta (Homo sapiens) (UniProt Q9Y5S2). Particulars: at 10 µM.
Test [19] concerns the target Ribosomal protein S6 kinase alpha-4 (Homo sapiens) (UniProt O75676). Particulars: at 1 µM.
Test [20] has as its target Serine/threonine-protein kinase 24 (Homo sapiens) (UniProt Q9Y6E0). Particulars: at 1 µM.

The record followed here is ChEMBL document CHEMBL2218924, “A broad activity screen in support of a chemogenomic map for kinase signalling research and drug discovery” (Biochem J, 2013).

SMILES strings stand for the structures.

SRSF protein kinase 3 (Homo sapiens), sequence (Q9UPE1 whole entry): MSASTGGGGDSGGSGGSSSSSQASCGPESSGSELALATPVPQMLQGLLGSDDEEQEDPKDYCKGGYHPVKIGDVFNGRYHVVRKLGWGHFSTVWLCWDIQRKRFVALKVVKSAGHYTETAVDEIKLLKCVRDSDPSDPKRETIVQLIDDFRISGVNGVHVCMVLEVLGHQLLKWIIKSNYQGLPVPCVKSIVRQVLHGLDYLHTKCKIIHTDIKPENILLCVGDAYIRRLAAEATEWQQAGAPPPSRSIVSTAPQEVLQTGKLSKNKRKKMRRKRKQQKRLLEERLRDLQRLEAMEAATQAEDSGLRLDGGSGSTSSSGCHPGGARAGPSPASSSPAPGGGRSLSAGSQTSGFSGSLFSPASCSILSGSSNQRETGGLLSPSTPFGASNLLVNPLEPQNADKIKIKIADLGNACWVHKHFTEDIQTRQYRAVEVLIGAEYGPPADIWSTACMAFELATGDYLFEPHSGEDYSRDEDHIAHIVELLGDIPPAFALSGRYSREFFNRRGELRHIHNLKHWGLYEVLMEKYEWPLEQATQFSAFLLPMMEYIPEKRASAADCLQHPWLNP
Ribosomal protein S6 kinase alpha-5 (Homo sapiens), sequence (O75582 whole entry, looked up): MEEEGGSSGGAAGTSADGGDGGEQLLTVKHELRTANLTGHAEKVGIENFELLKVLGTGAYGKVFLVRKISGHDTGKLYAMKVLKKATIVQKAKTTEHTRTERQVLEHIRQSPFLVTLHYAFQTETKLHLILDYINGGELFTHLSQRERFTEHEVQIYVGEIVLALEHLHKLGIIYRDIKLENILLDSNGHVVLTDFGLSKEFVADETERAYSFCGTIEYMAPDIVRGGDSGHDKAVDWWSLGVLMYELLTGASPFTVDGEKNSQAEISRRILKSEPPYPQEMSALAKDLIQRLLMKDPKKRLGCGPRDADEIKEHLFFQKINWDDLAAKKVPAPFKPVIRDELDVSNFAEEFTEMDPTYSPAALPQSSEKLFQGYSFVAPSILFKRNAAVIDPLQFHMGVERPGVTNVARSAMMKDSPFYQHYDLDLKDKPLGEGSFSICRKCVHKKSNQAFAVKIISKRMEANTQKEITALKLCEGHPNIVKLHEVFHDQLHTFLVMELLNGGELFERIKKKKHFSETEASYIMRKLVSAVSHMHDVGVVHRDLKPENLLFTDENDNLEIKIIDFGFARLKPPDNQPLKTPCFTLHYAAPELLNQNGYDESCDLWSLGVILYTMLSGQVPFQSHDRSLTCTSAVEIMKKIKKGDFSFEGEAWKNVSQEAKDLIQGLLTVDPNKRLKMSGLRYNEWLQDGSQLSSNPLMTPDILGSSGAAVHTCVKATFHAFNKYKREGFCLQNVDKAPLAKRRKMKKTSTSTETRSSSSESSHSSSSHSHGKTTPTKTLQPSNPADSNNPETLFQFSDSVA
Ribosomal protein S6 kinase alpha-4 (Homo sapiens), sequence (O75676 whole entry, looked up): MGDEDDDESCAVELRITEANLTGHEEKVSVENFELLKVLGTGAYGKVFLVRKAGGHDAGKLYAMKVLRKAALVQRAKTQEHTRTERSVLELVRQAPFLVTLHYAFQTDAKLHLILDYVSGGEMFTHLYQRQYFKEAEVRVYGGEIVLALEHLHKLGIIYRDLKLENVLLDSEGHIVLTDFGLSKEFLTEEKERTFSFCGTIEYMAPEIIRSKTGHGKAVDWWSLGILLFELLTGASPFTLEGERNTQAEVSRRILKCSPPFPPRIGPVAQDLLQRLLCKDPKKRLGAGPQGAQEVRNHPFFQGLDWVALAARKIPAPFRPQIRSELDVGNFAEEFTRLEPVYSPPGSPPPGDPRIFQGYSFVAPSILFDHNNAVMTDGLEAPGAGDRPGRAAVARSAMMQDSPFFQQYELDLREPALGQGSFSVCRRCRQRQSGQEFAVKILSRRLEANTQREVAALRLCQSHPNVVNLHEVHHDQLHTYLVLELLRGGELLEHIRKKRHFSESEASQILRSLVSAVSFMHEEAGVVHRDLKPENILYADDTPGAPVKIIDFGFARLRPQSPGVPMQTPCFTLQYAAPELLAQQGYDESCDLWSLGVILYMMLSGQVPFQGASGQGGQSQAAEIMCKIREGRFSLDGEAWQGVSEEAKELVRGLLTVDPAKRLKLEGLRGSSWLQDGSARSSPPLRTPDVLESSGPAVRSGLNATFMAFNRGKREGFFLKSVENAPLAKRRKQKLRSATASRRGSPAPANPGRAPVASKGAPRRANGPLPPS

By residual activity is commonly meant the signal under treatment as a percentage of the control signal. With `O=C1Nc2ccc(Br)cc2/C1=C\c1cc2c([nH]1)CCCC2`, the residual activity was 98% in test [1]; 111% in [2]; 105% in [3]; 99% in [4]; 101% in test [5]; 80% in test [6]. Besides, the residual activity in [7] is 60%; in [8], 75%; in test [9] it was 46%; in test [10], 61%; in [11] it was 77%; in test [12] it was 68%. For the same compound, the residual activity in [13] amounted to 45%; in [14], 104%; in test [15], 144%; in [16], 108%; in [17], 102%.
Take `Cc1cncc2cccc(S(=O)(=O)N3CCCN(C(=O)CN)C[C@H]3C)c12`: the residual activity in test [1] was determined as 89%; in test [18], 80%; in test [2] it was 126%; in test [3], 54%; in [19], 66%; in test [4], 37%. For the same compound, the residual activity in test [6] was 77%; in test [7], 87%; in test [8], 75%; in [20] it was 61%; in test [11], 71%; in test [12] it was 79%. Further, the residual activity stood at 21% in test [13], 84% in [14], 123% in test [15] and 72% in [17].
Turning to `CN(C)c1ccc(/C=C2\C(=O)Nc3ccccc32)cc1`, the residual activity in test [1] turned out to be 106%; in [18] it was 102%; in test [2], 116%; in [3], 79%; in [19], 87%; in [4] it was 57%. Besides, the residual activity in test [5] was 103%; in test [6], 80%; in [7], 95%; in test [8], 74%; in [9] it was 108%; in test [20] it was 66%. Moreover, the residual activity in test [11] is 49%; in test [12], 51%; in [13], 36%; in test [14] it was 112%; in test [15], 107%; in test [16] it was 107%. Besides, the residual activity in test [17] came to 95%.
Consider `O=C1Nc2ccccc2/C1=C1/Nc2ccccc2/C1=N\OCCC(O)CO` (centres undefined), for which the residual activity stood at 47% in test [2]; 10% in test [3]; 15% in test [19]; 2% in [4]; 62% in test [5]; 42% in test [6]. The residual activity in [7] is 4%; in [8], -3%; in test [9], 4%; in test [10], 1%; in test [20] it was 27%; in [11], 3%. Besides, the residual activity in test [12] is 1%; in test [13] it was -1%; in test [14] it was 45%; in [15] it was 37%; in test [16], 66%; in test [17] it was 44%.
Turning to `O=C(Nc1cccc(Nc2nccc(Nc3cccc(C(F)(F)F)c3)n2)c1)C1CC1`, the residual activity in test [1] stood at 103%; in test [18], 88%; in test [2] it was 114%; in test [3] it was 89%; in test [19], 89%; in [4] it was 89%. Also, the residual activity came out at 105% in test [5]; 89% in test [6]; 110% in [7]; 92% in test [8]; 89% in test [9]; 60% in [10]. Also, the residual activity in test [20] is 72%; in [11] it was 65%; in test [12], 72%; in test [13], 70%; in test [14] it was 79%; in test [15], 55%. The residual activity in [16] is 70%; in test [17], 77%.
On to `N#CCCc1ccc2c(c1)-c1[nH]c3ccc([N+](=O)[O-])cc3c1CC(=O)N2`, for which the residual activity came out at 9% in test [1]; 6% in test [18]; 79% in test [4]; 10% in test [7]; 6% in test [8]; 27% in test [9]. Besides, the residual activity in [10] stood at 7%; in test [20], 37%; in test [11], 12%; in test [16], 72%; in test [17], 42%.
As to `Cc1nc2cc3nc(-c4cccs4)cnc3cc2n1C`, the residual activity in [1] was 105%; in test [18], 100%; in test [2], 129%; in [3] it was 101%; in test [19], 101%; in test [5] it was 117%. The residual activity in [6] is 88%; in test [7] it was 105%; in test [8] it was 94%; in test [9] it was 107%; in [10], 87%; in [20], 90%. Further, the residual activity in [11] was 96%; in test [12], 103%; in [13] it was 41%; in test [14] it was 128%; in test [15], 91%; in test [16], 84%. Besides, in test [17], the residual activity is 37%.
Turning to `COc1cc2ncnc(Nc3ccc(NC(=O)c4ccccc4)cc3)c2cc1OC`, the residual activity in [18] turned out to be 90%; in test [3] it was 95%; in test [19], 106%; in test [4] it was 101%; in [6] it was 99%; in [8], 98%. Besides, the residual activity in test [10] was found to be 95%; in [20] it was 90%; in [12], 108%; in [13], 59%; in [14] it was 88%; in test [15], 23%. Besides, the residual activity in [16] was 98%; in test [17], 57%.
